Measured values published in PubChem BioAssay (Tox21).
Inconclusive results are not listed. Active and inactive are the calls of the source. Unless noted, calls come from the whole dose curve; as a rule, active = well fitted curve in the direction sought with a large enough effect in the repeat runs; inconclusive = weak or mixed curves; inactive = no such curve, though single readings can be large; an effect the other way counts as inactive or inconclusive.

What was measured:
[1] = target: Estrogen receptor beta (Homo sapiens) (UniProt Q92731); experiment: qHTS assay to identify small molecule agonists of the estrogen receptor beta (ER-beta) signaling pathway (AID 1259377; active = well fitted activation curve with a large enough effect in the signal ratio in the repeat runs, not every such curve was filed as active; the % refers to the signal ratio)
Summary of the method: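 Read-out: beta-lactamase FRET fluorescence. Cell line: ER-beta-UAS-bla HEK293T in 2% charcoal-stripped FBS. Exposure: 16 hr at 37C. Substrate step: 2 h at room temperature.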

[2] = target: Estrogen receptor beta (Homo sapiens) (UniProt Q92731); experiment: qHTS assay to identify small molecule antagonists of the estrogen receptor beta (ER-beta) signaling pathway (AID 1259378; active = well fitted inhibition curve with a large enough effect in the signal ratio in the repeat runs, not every such curve was filed as active; the % refers to the signal ratio)
Summary of the method: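 ER-beta-UAS-bla HEK293T (GripTite) cells in 2% charcoal-stripped FBS medium were preincubated 6 hr at 37C, dosed with compound, then stimulated with 1 nM E2 (final) for 16 hr; beta-lactamase reporter read by B/G FRET fluorescence after 2 hr substrate loading.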

[3] = qHTS assay to identify small molecule agonists of the androgen receptor (AR) signaling pathway in the presence of an antagonist - cell viability counter screen (AID 1259379);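 note: MDA-kb2 human breast cancer cells carrying an MMTV luciferase reporter; series mostly up to about 92 µM; nearly all actives have a fitted effect of over 25% in size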
Summary of the method: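 Fluorescence from CellTiter-Fluor, added after 15 hr and read 1 hr later, gave cell viability. Cells were MDA-kb2 exposed to compounds (15 concentrations) in the presence of 3.0uM nilutamide at 37C, 0% CO2.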

[4] = qHTS assay to identify small molecule agonists of the estrogen receptor beta (ER-beta) signaling pathway - cell viability counter screen (AID 1259380); note: nearly all actives have a fitted effect of over 30% in size
Summary of the method: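 Same-well viability counter screen. Cells: ER-beta-UAS-bla HEK293T, plated 6 hr before compound, in 2% charcoal-stripped FBS. Compound exposure 16 hr, 37C; viability by CellTiter-Glo luminescence after 30 min at room temperature.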

[5] = qHTS assay to identify small molecule antagonists of the estrogen receptor beta (ER-beta) signaling pathway - cell viability counter screen (AID 1259382); note: series mostly up to about 92 µM; nearly all actives have a fitted effect of over 55% in size
Summary of the method: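 Following a 6 hr plating period, HEK293T cells carrying a UAS-driven beta-lactamase reporter under ER-beta control received compounds and 1nM E2 (final). After 16 hr at 37C and 2 hr substrate loading, CellTiter-Glo luminescence indicated viability.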

[6] = qHTS assay to identify small molecule agonists or antagonists of the thyroid stimulating hormone receptor (TSHR) signaling pathway - wild type cell line counter screen (AID 1259384; calls by dose curve)
Summary of the method: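 Wild-type HEK293 cells were plated 18 h at 37 C/5% CO2, pin-dosed with compound plus Ro20-1724 medium, held 30 min at room temperature, then given cAMP-d2 and anti-cAMP-cryptate; fluorescence was read after 1 h. Fifteen concentrations, triplicate.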

[7] = target: Thyrotropin receptor (Homo sapiens) (UniProt P16473); experiment: qHTS assay to identify small molecule antagonists of the thyroid stimulating hormone receptor (TSHR) signaling pathway (AID 1259385; calls by dose curve; note: nearly all actives have a fitted effect of over 20% in size)
Summary of the method: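 TSHR-HEK293 cells were plated and held 18 h at 37C/5% CO2, then given compound plus Ro20-1724 and stimulated with TSH at 1.5 ng/mL final. After 30 min at room temperature, cAMP was detected with cAMP-d2/anti-cAMP-cryptate (1 h) by fluorescence.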

[8] = qHTS assay to identify small molecule agonists of the estrogen receptor alpha (ER-alpha) signaling pathway in the presence of an antagonist - cell viability counter screen (AID 1259386);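 note: series mostly up to about 92 µM; cells exposed to compounds for 22 h at 37 °C before the viability read; nearly all actives have a fitted effect of over 30% in size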
Summary of the method: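 Cells are starved of estrogens for 5 days in charcoal-stripped serum, seeded for 24hr and co-treated with ICI-182,780 (10.0nM final) and test compounds. After 22hr at 37C, viability is read as CellTiter-Fluor fluorescence.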

[9] = target: Progesterone receptor (Homo sapiens) (UniProt P06401); experiment: qHTS assay to identify small molecule agonists of the progesterone receptor (PR) signaling pathway (AID 1346784; calls by dose curve; note: nearly all actives have a fitted effect of over 30% in size)
Summary of the method: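 Compounds were tested for PR agonism in HEK 293T cells bearing a beta-lactamase gene under UAS control. Treatment lasted 16 hr at 37C; signal came from fluorescence of a FRET substrate.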

[10] = qHTS assay to identify small molecule antagonists of the progesterone receptor (PR) signaling pathway - cell viability counter screen (AID 1346798); note: series mostly up to about 92 µM; nearly all actives have a fitted effect of over 50% in size
Summary of the method: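 Following a 4 hr attachment, PR-UAS-bla HEK293T cells in charcoal-stripped FBS medium were exposed to compounds with R5020 for 16 hr; CellTiter-Glo was added and luminescence read after 30 min at room temperature.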

[11] = qHTS assay to identify small molecule agonists of the progesterone receptor (PR) signaling pathway - cell viability counter screen (AID 1346799; calls by dose curve; note: nearly all actives have a fitted effect of over 45% in size)
Summary of the method: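 Here, 3,000 PR-UAS-bla HEK293T cells per well were treated with compounds for 16 hr after a 6 hr preincubation at 37C and 5% CO2; cell viability is the CellTiter-Glo luminescence signal.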

[12] = qHTS assay to identify small molecule antagonists of the TGF-beta/Smad signaling pathway - cell viability counter screen (AID 1346824); note: nearly all actives have a fitted effect of over 50% in size
Summary of the method: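 SBE-bla HEK 293T cells were plated overnight at 37 C, then given compounds in DMSO plus TGF-beta1 (added as 0.25 ng/mL solution) for 5 hr. After the bla read, CellTiter-Glo was added to the same wells and luminescence read after 30 min at room temperature.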

[13] = qHTS assay to identify small molecule agonists of the TGF-beta/Smad signaling pathway - cell viability counter screen (AID 1346829); note: top concentration of the series differs between compounds; nearly all actives have a fitted effect of over 45% in size
Summary of the method: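 Luminescence from CellTiter-Glo, read after a 30 min room-temperature incubation, gives cell viability of SBE-bla HEK 293T cells treated 5 hr with compounds at 37 C.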

[14] = qHTS assay to identify small molecule agonists of the TGF-beta/Smad signaling pathway (AID 1346859; active = well fitted activation curve with a large enough effect in the signal ratio in the repeat runs, not every such curve was filed as active; the % refers to the signal ratio; note: series mostly up to about 77 µM)
Summary of the method: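 Each well held 4,000 SBE-bla HEK 293T cells incubated overnight before compound addition; 5 hr later the cleavable FRET substrate went on for 2 hr at room temperature, and fluorescence was read at two emissions.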

[15] = target: Thyrotropin-releasing hormone receptor (Homo sapiens) (UniProt P34981); experiment: qHTS assay to identify small molecule antagonists of the thyrotropin-releasing hormone receptor (TRHR) signaling pathway (AID 1346877; active = well fitted inhibition curve with a large enough effect in the repeat runs, not every such curve was filed as active; note: series mostly up to about 51 µM)
Summary of the method: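 Cells (TRHR-HEK293) are plated and kept 18 h at 37 °C/5% CO2. A calcium-sensitive dye is added for 2 h, compound follows for 5 min at room temperature, and TRH is then given at 1 nM final.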

[16] = target: Thyrotropin-releasing hormone receptor (Homo sapiens) (UniProt P34981); experiment: qHTS assay to identify small molecule agonists of the thyrotropin-releasing hormone receptor (TRHR) signaling pathway (AID 1346891; calls by dose curve; note: series mostly up to about 58 µM)
Summary of the method: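 Screening of agonists relied on calcium signalling in HEK293 cells expressing human TRHR: dye loading 2 h at 37 °C preceded compound addition and a 3-min fluorescence time course.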

[17] = target: Androgen receptor (Homo sapiens) (UniProt P10275); experiment: qHTS assay to identify small molecule agonists of the androgen receptor (AR) signaling pathway in the presence of an antagonist (AID 1259381; calls by dose curve; note: nearly all actives have a fitted effect of over 15% in size)
Summary of the method: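 Cells are MDA-kb2 (human breast carcinoma, MMTV-luc, AR/GR responsive). Nilutamide is present at 3.0uM final throughout; compounds are added at 15 concentrations and incubated 16hr at 37C before ONE-Glo luminescence detection.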

[18] = target: Progesterone receptor (Homo sapiens) (UniProt P06401); experiment: qHTS assay to identify small molecule antagonists of the progesterone receptor (PR) signaling pathway (AID 1346795; active = well fitted inhibition curve with a large enough effect in the signal ratio in the repeat runs, not every such curve was filed as active; the % refers to the signal ratio)
Summary of the method: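 In HEK293T cells bearing the PR-UAS-bla reporter, compound effects on promegestone-driven (1 nM) beta-lactamase expression are assessed after 16 hr using a fluorescent FRET substrate incubated 2 hr at room temperature.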

[19] = target: Estrogen receptor (Homo sapiens) (UniProt P03372); experiment: qHTS assay to identify small molecule agonists of the estrogen receptor alpha (ER-alpha) signaling pathway in the presence of an antagonist (AID 1259383; calls by dose curve; note: top concentration of the series differs between compounds; nearly all actives have a fitted effect of over 15% in size)
Summary of the method: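 Cells are hormone-deprived for 5 days (charcoal-stripped FBS, no phenol red), plated for 24hr, spiked with 10.0nM ICI-182,780, then dosed at 15 concentrations. After 22hr at 37C, ONE-Glo luminescence reports ERE-luciferase activity.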

Measured: Potency

Sequence of Thyrotropin-releasing hormone receptor (Homo sapiens) (P34981 whole entry, looked up): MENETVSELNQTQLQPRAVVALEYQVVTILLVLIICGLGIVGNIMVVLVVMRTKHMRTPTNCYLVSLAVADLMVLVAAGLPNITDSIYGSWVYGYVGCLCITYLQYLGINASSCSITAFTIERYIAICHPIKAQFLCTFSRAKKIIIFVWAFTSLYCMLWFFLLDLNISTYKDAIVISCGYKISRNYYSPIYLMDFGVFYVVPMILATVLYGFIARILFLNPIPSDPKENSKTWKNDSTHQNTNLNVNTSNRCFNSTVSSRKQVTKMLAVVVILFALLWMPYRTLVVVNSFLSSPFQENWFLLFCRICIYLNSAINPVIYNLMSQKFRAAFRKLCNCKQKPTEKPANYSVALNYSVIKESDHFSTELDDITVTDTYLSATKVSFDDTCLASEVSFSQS
Sequence of Estrogen receptor (Homo sapiens) (P03372 whole entry, looked up): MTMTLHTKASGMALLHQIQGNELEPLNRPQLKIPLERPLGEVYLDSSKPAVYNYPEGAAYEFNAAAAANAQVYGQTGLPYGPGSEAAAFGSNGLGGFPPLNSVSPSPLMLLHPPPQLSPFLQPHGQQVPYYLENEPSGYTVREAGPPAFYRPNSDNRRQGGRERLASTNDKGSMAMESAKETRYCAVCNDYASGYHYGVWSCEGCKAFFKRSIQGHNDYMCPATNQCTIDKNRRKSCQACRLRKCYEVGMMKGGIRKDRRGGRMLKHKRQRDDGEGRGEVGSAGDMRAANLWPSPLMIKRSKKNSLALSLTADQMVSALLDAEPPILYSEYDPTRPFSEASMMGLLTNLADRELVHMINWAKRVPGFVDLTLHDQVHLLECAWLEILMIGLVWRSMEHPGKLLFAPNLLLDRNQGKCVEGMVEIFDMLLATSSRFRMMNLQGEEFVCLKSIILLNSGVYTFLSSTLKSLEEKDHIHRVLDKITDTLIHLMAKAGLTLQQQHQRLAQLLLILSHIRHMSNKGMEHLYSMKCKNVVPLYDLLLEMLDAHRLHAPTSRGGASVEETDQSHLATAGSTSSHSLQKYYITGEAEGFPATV
Sequence of Estrogen receptor beta (Homo sapiens) (Q92731 whole entry, looked up): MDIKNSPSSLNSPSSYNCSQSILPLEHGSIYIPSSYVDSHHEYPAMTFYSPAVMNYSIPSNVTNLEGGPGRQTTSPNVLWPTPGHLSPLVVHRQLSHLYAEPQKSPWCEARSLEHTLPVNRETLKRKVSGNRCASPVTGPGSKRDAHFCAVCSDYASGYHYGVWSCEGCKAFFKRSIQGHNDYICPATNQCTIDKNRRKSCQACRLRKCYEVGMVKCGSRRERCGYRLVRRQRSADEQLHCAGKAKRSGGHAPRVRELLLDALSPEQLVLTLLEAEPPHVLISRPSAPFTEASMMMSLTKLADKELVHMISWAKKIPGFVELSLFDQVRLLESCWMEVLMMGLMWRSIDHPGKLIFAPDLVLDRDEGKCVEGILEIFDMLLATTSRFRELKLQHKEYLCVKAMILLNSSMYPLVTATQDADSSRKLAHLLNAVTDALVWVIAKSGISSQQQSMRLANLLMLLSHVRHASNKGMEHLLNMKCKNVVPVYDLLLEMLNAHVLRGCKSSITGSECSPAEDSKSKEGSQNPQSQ
Sequence of Progesterone receptor (Homo sapiens) (P06401 whole entry, looked up): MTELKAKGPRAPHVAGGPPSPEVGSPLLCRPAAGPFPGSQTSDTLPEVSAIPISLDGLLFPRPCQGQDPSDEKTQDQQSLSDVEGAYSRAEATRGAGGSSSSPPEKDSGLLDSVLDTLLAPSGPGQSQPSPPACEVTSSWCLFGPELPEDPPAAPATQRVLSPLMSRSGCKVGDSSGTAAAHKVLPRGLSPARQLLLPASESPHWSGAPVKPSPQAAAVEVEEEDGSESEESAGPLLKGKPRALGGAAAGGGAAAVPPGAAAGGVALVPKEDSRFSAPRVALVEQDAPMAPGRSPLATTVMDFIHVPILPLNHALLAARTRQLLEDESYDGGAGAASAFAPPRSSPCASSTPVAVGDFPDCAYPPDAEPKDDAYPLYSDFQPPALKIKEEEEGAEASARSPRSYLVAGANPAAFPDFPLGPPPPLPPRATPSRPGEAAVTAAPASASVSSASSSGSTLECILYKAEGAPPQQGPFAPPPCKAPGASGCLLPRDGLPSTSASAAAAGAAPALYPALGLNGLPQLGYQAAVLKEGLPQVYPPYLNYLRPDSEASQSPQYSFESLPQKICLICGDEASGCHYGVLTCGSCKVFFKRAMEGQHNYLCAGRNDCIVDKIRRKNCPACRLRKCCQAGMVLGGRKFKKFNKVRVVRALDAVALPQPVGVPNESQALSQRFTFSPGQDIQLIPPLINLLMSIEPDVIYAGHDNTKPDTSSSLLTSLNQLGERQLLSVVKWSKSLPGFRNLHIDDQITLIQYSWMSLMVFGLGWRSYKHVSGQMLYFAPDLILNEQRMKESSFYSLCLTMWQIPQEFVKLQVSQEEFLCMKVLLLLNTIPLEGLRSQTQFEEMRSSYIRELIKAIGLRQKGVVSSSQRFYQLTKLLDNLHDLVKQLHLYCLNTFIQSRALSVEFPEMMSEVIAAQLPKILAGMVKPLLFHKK
Sequence of Thyrotropin receptor (Homo sapiens) (P16473 whole entry, looked up): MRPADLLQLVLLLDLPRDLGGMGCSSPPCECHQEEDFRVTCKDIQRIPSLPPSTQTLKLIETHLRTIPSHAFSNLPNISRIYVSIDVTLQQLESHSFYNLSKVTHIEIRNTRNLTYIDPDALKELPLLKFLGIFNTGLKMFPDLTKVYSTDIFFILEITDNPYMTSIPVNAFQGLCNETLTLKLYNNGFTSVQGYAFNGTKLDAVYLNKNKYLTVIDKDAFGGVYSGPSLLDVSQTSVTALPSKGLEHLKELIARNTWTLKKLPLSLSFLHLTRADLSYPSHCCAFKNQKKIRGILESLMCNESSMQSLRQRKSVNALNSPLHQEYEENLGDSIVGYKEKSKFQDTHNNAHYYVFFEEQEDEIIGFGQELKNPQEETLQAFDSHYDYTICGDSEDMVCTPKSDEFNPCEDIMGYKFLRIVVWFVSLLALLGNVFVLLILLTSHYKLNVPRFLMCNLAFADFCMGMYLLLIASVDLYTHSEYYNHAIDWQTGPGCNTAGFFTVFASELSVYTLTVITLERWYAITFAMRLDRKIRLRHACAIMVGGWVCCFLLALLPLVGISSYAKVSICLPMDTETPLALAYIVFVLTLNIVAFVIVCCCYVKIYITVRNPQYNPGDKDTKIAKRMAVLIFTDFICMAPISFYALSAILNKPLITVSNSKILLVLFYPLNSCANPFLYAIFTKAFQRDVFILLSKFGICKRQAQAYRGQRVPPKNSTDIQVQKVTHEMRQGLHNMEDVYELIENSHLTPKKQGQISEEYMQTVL
Sequence of Androgen receptor (Homo sapiens) (P10275 whole entry, looked up): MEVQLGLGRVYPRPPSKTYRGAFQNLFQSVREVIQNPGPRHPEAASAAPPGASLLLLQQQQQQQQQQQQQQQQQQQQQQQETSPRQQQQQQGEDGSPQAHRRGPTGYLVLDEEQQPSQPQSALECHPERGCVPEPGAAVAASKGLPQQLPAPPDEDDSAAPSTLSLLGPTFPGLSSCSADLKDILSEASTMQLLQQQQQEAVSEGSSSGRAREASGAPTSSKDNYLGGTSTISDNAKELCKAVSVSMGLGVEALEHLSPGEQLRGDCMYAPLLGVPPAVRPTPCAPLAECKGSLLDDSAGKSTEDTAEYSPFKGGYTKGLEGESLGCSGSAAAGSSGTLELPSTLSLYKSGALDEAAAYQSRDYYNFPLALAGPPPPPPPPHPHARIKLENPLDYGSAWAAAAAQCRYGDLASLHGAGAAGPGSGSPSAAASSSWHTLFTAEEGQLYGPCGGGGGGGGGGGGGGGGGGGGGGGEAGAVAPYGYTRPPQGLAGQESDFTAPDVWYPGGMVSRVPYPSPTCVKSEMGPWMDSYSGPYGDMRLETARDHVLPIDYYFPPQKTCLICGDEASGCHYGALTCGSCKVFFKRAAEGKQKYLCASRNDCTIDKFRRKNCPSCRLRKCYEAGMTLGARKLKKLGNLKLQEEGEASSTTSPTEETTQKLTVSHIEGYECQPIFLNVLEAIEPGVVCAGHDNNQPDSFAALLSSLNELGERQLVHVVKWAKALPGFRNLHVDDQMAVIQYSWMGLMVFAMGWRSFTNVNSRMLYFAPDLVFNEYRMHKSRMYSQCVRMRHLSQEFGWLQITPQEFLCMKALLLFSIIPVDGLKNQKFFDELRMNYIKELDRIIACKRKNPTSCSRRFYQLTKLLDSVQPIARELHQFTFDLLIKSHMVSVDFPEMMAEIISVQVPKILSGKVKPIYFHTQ

CN1CCN(c2c(F)cc3c(=O)c(C(=O)O)cn(CCF)c3c2F)CC1
not listed: [17] | [18] | [19]
inactive: all other assays above

N#CSCC(=O)O
not listed: [4] | [10] | [15] | [16] | [18] | [19]
inactive: all other assays above

CCCCCCCCOC(=O)CCCCCCCCC(=O)OCCCCCCCC
not listed: [5] | [6] | [7] | [17] | [19]
inactive: all other assays above

O=C1CCCCCCCCCCC(=O)OCCO1
not listed: [9] | [10] | [17]
inactive: all other assays above

CCOC(=O)NCCC[Si](OCC)(OCC)OCC
not listed: [10] | [17]
inactive: all other assays above

O=C(O)c1cccc(Cl)c1Cl
not listed: [5] | [9] | [15] | [16] | [17] | [18]
inactive: all other assays above

C1CCOC1
not listed: [1] | [2] | [17] | [19]
inactive: all other assays above

CCCCOc1cc(C(=O)NCCN(CC)CC)c2ccccc2n1
inactive: [1] | [5] | [6] | [8] | [9] | [12] | [13] | [14] | [15]

CN(C)CC[C@@H](c1ccc(Cl)cc1)c1ccccn1
not listed: [1] | [2] | [5] | [17] | [19]
inactive: all other assays above

C[C@]12C(=O)OC(=O)[C@H]1[C@H]1C=C[C@@H]2C1
not listed: [1] | [2] | [7] | [16] | [17] | [19]
inactive: all other assays above
